GBA mod – modulators of human glucocerebrosidase; P04062; Potency, µM; 48,000 compounds, 1.1% hits; purified enzyme, resorufin glucoside fluorescence (screen aimed at inhibitors), 20 min; in the data active = potency below about 15 µM; inconclusive = mostly about 16 µM to 33 µM;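 note: potency is the fitted concentration of half-maximal effect; the screen sought inhibitors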
Target sequence (P04062 whole entry, looked up): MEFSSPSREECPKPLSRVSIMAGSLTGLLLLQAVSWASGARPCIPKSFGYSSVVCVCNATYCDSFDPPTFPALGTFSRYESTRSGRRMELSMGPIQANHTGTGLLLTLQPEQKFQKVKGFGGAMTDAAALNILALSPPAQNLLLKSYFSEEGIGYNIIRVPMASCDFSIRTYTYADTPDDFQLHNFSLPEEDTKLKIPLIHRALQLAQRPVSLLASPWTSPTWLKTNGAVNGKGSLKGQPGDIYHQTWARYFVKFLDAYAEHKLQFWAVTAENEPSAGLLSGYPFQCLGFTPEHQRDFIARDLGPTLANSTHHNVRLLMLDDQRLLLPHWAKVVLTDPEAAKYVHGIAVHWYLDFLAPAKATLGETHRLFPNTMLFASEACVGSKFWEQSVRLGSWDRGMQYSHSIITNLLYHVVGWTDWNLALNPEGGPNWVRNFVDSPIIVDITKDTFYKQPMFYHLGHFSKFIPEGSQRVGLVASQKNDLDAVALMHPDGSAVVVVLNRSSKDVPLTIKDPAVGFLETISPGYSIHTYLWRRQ
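Normal human glucocerebrosidase (0.2 nM final) was assayed with resorufin β-D-glucopyranoside (30 uM final) in 50mM citric acid/KH2PO4, 10mM sodium taurocholate, 0.01% tween-20, pH 5.9. Compounds were titrated; fluorescence (Ex 548, Em 600) read after 20 min at RT.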
HSD17B inh – inhibitors of human HSD17B10 dehydrogenase; Potency, µM (highest dose often 57.1 µM), inactives show top-dose activity change, negative = inhibition, hits mostly inhibitors; recombinant HSD17B10, NADH fluorescence kinetic; Q99714; 75,000 compounds, 7.6% hits;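 note: the protocol describes HADH2 (HSD17B10) and not the HSD17B4 of the title; potency is the fitted concentration of half-maximal effect; % is set by controls: 0 for no effect and ±100 for the full control effect; nearly all actives have a fitted effect of over 70% in size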
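Activity followed as NADH fluorescence increase (ex 360, em 450 nm) every 30 seconds for 4 min, using final 90 uM beta-hydroxybutyryl CoA and 1 mM NAD+. Recombinant His-tagged enzyme, 20 nM, pH 9.0 Tris buffer, 15 min compound preincubation.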
AID923 – qHTS Assay for Allosteric/Competitive Inhibitors of Caspase-1: Spectroscopic Profiling in AFC Spectral Region; Potency, µM (highest dose often 57.5 µM), for the others: at the top dose fluorescence increase, hits mostly activators; compound fluorescence, AFC spectral region (405/520 nm); 75,000 compounds, 1.1% hits; note: potency is the fitted concentration of half-maximal effect; 0% is about no effect
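Compound autofluorescence profiled at 405 nm ex/520 nm em during kinetic caspase 1 run (50 nM enzyme, 5 uM Ac-WEHD-AFC, HEPES pH 7.5, 10 mM DTT). Titration up to 57 uM; baseline from regression intercept, normalized to AFC standard curve.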
4MU fluor – 4-MU region autofluorescence; 59,000 compounds, 11% hits; compound autofluorescence, 340/450 nm, 4-MU equivalents; active compounds read high; AID 589; max dye-equivalent concentration, M; in the data active = max dye-equivalent concentration above about 10 nM; inconclusive = mostly about 1.1 nM to 9.6 nM
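Intrinsic fluorescence at 340/450 nm (ex/em) was read after 15 min at room temperature in pH 8.0, 100 mM Tris. Each compound concentration expressed as 4-MU-equivalent concentration from a six-point 4-MU standard series on each plate.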
HADH2 inh – blocks human hydroxyacyl-CoA dehydrogenase type II | Potency, µM (top dose mostly 57.1 µM), for the others: at the top dose activity change, negative = inhibition, hits mostly inhibitors | AID 886 | recombinant HADH2, NADH fluorescence, beta-hydroxybutyryl-CoA | Q99714 | 73,000 compounds, 3.4% hits; note: potency is the fitted concentration of half-maximal effect; % is set by controls: 0 for no effect and ±100 for the full control effect; nearly all actives have a fitted effect of over 60% in size
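Buffer 100 mM Tris-HCl pH 9.0/0.01% Tween-20; HADH2 20 nM; NAD+ 1 mM; beta-hydroxybutyryl-CoA 90 uM (all final). 15 min cpd preincubation, RT.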
A350 autofl – compounds fluorescent in Alexa 350 spectral region; AID 590; Compound autofluorescence, 340/450 nm, Alexa 350 dye-equivalents; active compounds read high; 59,000 compounds, 11% hits; max dye-equivalent concentration, M; in the data active = max dye-equivalent concentration above about 10 nM; inconclusive = mostly about 1.1 nM to 9.6 nM
* marks the source's active call; other numbers are inactive results; i = inactive; ? = inconclusive; · = no result given; [ ] = remark or other dose. Rows were chosen to be rich in hits. Some 13% of all compounds tested hit in one or more screens of this group. Unless noted, calls come from the whole dose curve; as a rule, active = well fitted curve in the direction sought with a large enough effect; inconclusive = small, poorly fitted or top-dose-only effect, or another doubt; inactive = no such curve, though single readings can be large; an effect the other way counts as inactive or inconclusive.

SMILES	GBA mod	HSD17B inh	AID923	4MU fluor	HADH2 inh	A350 autofl
NCCNC[C@H](O)CO	·	9%[11.4 µM]	-1%[11.5 µM]	i	-8%[11.4 µM]	i
Cc1cc(C)cc([N+](=O)[O-])c1	·	1%	-1%	·	-14%	·
CCOC(=O)C1Cc2cc3c(cc2C1=O)CC(C(=O)OCC)C3=O (centres undefined)	>77	13µM*	4%	8.7e-08M*	25µM*	6.5e-08M*
Cn1c(=O)c(C(=O)COC(=O)c2cc(-c3ccccc3)nc3ccccc23)c(N)n(Cc2ccccc2)c1=O	·	?	4%	·	·	·
Cc1ccc(NC(=O)c2noc3c2CCCCC3)cc1	>77	25µM*	1%	i	-9%	i
O=C(NC1CC2CCCC(C1)N2C1CC1)NC12CC3CC(CC(C3)C1)C2 (centres undefined)	10*	-2%	0%	i	3%	?
CCOC(=O)CSc1nc2sc3c(c2c(=O)n1CC)CC(C)(C)OC3	·	-9%	-1%	·	-17%	·
COc1cc(OC)cc(-c2nc(-c3cc4cc(C)ccc4nc3OC)no2)c1	>77	-3%	0%	2.3e-08M*	0%	2.8e-08M*
Cc1ccccc1-c1nnc(-c2ccc(Br)cc2)o1	>77	-27%	0%	i	2%	i
CC(C)(C)CC(=O)Nc1nnc(-c2cccs2)s1	>77	25µM*	0%	?	?	?
CCOc1ccc2[nH]c(=O)c(CN(Cc3ccco3)C(=O)c3ccc(Br)cc3)cc2c1	i	13µM*	2%	4.7e-08M*	-15%	3.4e-08M*
COc1ccc(C(=O)c2c(C)oc3ccc(O)c(CN4CCOCC4)c23)cc1	·	-7%	2%	·	6%	·
CC1(C)Cc2c(C#N)c(NCC3CCCO3)nc(-c3ccco3)c2CO1 (centres undefined)	·	·	·	5e-07M*	·	5.8e-07M*
COC(=O)[C@H](C)NC(=O)Nc1ccc(OC)c(OC)c1	>77	10%	0%	i	-9%	i
Cc1c(N2C(=O)c3ccc4c5c(ccc(c35)C2=O)CC4)c(=O)n(-c2ccccc2)n1C	·	20µM*	4%	·	-6%	·
CC(NC(=O)c1noc2c1CCCC2)c1ccccc1 (centres undefined)	>77	-7%	-2%	1.2e-08M*	1%	1.2e-08M*
CC(C)c1nnc(NC(=O)CCS(=O)(=O)c2nc(-c3cccs3)cc(C(F)(F)F)n2)s1	>77	2%	1%	i	12%	i
CC(=O)N1CCN(C(=O)CCc2nc3sc4c(c3c(=O)[nH]2)CCCC4)CC1	>77	?	-1%	1.6e-08M*	10%	2.2e-08M*
COc1cccc(-c2cc(C(=O)Nc3ccc(OC)c(OC)c3)no2)c1	>77	11%	1%	i	10%	i
COC(=O)CCC(=O)c1oc2ccccc2c1N	>77	-15%	-3%	2.8e-08M*	-10%	3.4e-08M*
O=c1[nH]c(CN2CCN(Cc3ccccc3)CC2)nc2sc3c(c12)CCC3	>77	?	3%	1.5e-08M*	17%	1.4e-08M*
COC(=O)c1cc2c([nH]c3ccccc32)c(C)n1	>77	32µM*	0%	?	?	?
Cc1nnc2n(C3CCCCC3)c(=O)c3c4c(sc3n12)COC(C)(C)C4	·	·	·	i	·	i
COc1ccc(N2CCN(Cc3nc(N)nc(Nc4ccc(C)c(Cl)c4)n3)CC2)cc1	4*	-19%	-5%	i	4%	i
O=C(CCn1c(=O)c2ccccc2n(CC(=O)NCCC2=CCCCC2)c1=O)NCc1ccco1	>77	-2%	-1%	i	6%	i
SMILES	GBA mod	HSD17B inh	AID923	4MU fluor	HADH2 inh	A350 autofl
COC(=O)CCC(=O)Nc1cccc2c(NC(=O)CCC(=O)OC)cccc12	·	-2%	1%	·	-15%	·
Cc1ccc(C2CC(c3ccc(F)cc3)Nc3nc(N)nn32)cc1 (centres undefined)	·	-2%	-1%	·	-4%	·
COc1c(C)cc(Br)cc1C(=O)Nc1ccc(N2CCN(S(C)(=O)=O)CC2)cc1	>77	?	1%	i	9%	i
COc1ccc(C(=O)N(Cc2ccco2)Cc2cc3cc(C)ccc3[nH]c2=O)cc1OC	>77	-24%	4%	3.1e-08M*	2%	4e-08M*
COc1ccc(OC)c(NC(=O)C2CCN(c3nc(C)cc(C)n3)CC2)c1	>77	-8%	0%	i	2%	i
COC(=O)c1ccccc1NC=C1C(=O)OC2(CCCCC2)OC1=O	·	·	·	1e-08M*	·	1.3e-08M*
Cn1c(C(=O)N2CCCc3ccccc32)cc2c(=O)n3ccccc3nc21	>77	?	16%	1.1e-07M*	9%	1e-07M*
Cc1ccc(C2N(c3cccc(Cl)c3)C(=O)C3CCCN32)o1 (centres undefined)	·	5%	-1%	·	0%	·
COCc1cc(C)nc(N2CCOCC2)c1C#N	·	25µM*	-1%	·	-18%	·
Cc1cccc(-n2c(SCCC(=O)O)nnc2-c2cccs2)c1C	>77	25µM*	0%	i	10%	i
CCNc1nc(C)cc(COC)c1C#N	·	25µM*	-1%	·	?	·
C/C(CCC(=O)OC[C@@H]1O[C@H](C#Cc2ccccc2)C=C[C@@H]1Oc1ccc(C)cc1)=N/OC[C@@H](C)[C@H](OCc1ccccc1)C(C)C	·	-1%[11.4 µM]	-1%[11.5 µM]	·	2%[11.4 µM]	·
Cc1c(O)nc(SC2CC(=O)N(c3ccccc3)C2=O)[nH]c1=O (centres undefined)	>77	-6%	1%	i	-12%	i
COc1ccc(-c2cn3cccnc3n2)cc1NC(=O)C1CCCC1	i	?	0%	1e-07M*	14%	1e-07M*
CCN1C(=O)CC(C(=O)O)SC1=Nc1ccc(OC)cc1 (centres undefined)	>77	12%	0%	i	8%	?
CCOC(=O)CCN1C(=O)[C@H]2[C@H]3[C@H](O)[C@H](O)C/C(=N/NC(=O)OCC)[C@@H]3CC[C@@H]2C1=O	·	9%[11.4 µM]	1%[11.5 µM]	·	-1%[11.4 µM]	·
O=C(CSc1nc2ccccc2nc1SCC(=O)N1CCOCC1)N1CCOCC1	·	-5%	0%	·	-3%	·
COc1ccc(S(=O)(=O)n2nc(OC(=O)c3ccc(C)cc3)cc2N)cc1	>77	-15%	-1%	i	-8%	i
O=C(Nc1nc(-c2ccccc2)cs1)c1cccs1	·	?	1%	·	-11%	·
O=C(c1ccco1)N1CCN(C(=O)C(Cc2ccccc2)NS(=O)(=O)c2cccs2)CC1 (centres undefined)	>77	16µM*	0%	i	9%	i
COc1ccc(-c2cc(C(=O)OCC(=O)N(C)C)c3ccccc3n2)cc1	>77	i	15%	4.2e-08M*	36%	4.3e-08M*
CC(=O)/C(=C\c1ccccc1F)C(=O)c1ccccc1	·	1%[11.4 µM]	1%[11.5 µM]	i	-5%[11.4 µM]	i
Cc1[nH]c2ccccc2c1-c1nc2ccccc2[nH]1	>77	32µM*	-1%	i	?	i

High-throughput results from PubChem.
